Test [1] in a line: CCTE_Shafer_MEA_dev_burst_duration_mean: CCTE's Neural Network Formation Assay for Mean Burst Duration, Shafer Lab (AID 2284045).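 As to AC50: curve fitted for loss meaning shorter burst duration than DMSO.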 The essentials: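 Primary rat cortical neurons on 48-well 16-electrode MEA plates, exposed from day 0 with renewal at DIV 5 and 9; spontaneous activity recorded on days 5, 7, 9, 12. Well-mean burst duration across bursting electrodes, collapsed as trapezoidal AUC; DMSO baseline.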

Test [2] in a line: CCTE_Shafer_MEA_dev_interburst_interval_mean: CCTE's Neural Network Formation Assay for Mean Interburst Interval, Shafer Lab (AID 2284046).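 Also: well-mean interburst interval of bursting electrodes as AUC over four recording days; curve fitted for decrease in interburst interval relative to DMSO.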 The essentials: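 Recordings on days 5, 7, 9 and 12 give well-mean interburst interval across actively bursting electrodes, summarized as area under the curve. Cultures: rat cortical neurons, continuous exposure from day 0, compound renewed at feeds; decrease analyzed versus DMSO.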

The nature of test [3]: CCTE_Shafer_MEA_dev_inter_network_spike_interval_mean: CCTE's Neural Network Formation Assay for Mean Inter-network Spike Interval, Shafer Lab (AID 2284047). The essentials:
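Primary rat cortical neurons on 16-electrode MEA wells, exposed from plating day 0 through DIV 12, compound renewed at DIV 5 and 9 media changes. Mean interval between network-spike peaks recorded DIV 5, 7, 9, 12; collapsed as trapezoidal AUC, fitted downward versus DMSO.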

Test [4] can be described thus: CCTE_Shafer_MEA_dev_network_spike_number: CCTE's Neural Network Formation Assay for Number of Network Spikes, Shafer Lab (AID 2284048).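 Also: synchronized bursts across electrodes counted on days 5 7 9 12 and integrated as AUC.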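 As to AC50: fit as a loss of signal meaning fewer network spikes than DMSO.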 A digest of the protocol: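 Primary rat cortical neurons on PEI/laminin 48-well MEA plates, dosed from plating day 0 for 12 days, renewed at DIV 5 and 9. Network spike counts recorded DIV 5, 7, 9, 12, collapsed as trapezoidal AUC; DMSO baseline.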

Test [5] in a line: CCTE_Shafer_MEA_dev_network_spike_peak: CCTE's Neural Network Formation Assay for Mean Number of Electrodes in Network Spike, Shafer Lab (AID 2284049).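 As to AC50: fitted for loss of signal meaning fewer electrodes in network spikes than DMSO.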 The essentials:
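Network-spike peak electrode count from recordings on days 5, 7, 9 and 12 was combined as trapezoidal area under the curve. Rat cortical cultures were treated continuously from plating, with compound renewed at each feed (DIV 5, 9); fits versus DMSO.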

The nature of test [6]: CCTE_Shafer_MEA_dev_spike_duration_mean: CCTE's Neural Network Formation Assay for Mean Spike Duration, Shafer Lab (AID 2284051).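 Also: mean network spike duration pooled as area under curve over DIV 5 to 12 recordings.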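 As to AC50: potency for a decrease in mean network spike duration versus DMSO.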 The essentials:
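Primary rat cortical neurons on 16-electrode MEA wells (PEI-coated, laminin in plating drop), exposed from plating through DIV 12 with compound renewed at DIV 5 and 9. Mean network-spike duration recorded DIV 5, 7, 9, 12; trapezoidal AUC across days, DMSO baseline.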

The nature of test [7]: CCTE_Shafer_MEA_dev_network_spike_duration_std: CCTE's Neural Network Formation Assay for Standard Deviation of Network Spike Duration, Shafer Lab (AID 2284052).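 Also: area under curve of spike duration SD across recording days 5 to 12; hits are decreases in network spike duration SD versus DMSO vehicle.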 A digest of the protocol: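 Primary rat cortical neurons on PEI-coated 16-electrode MEA wells, exposed from plating day 0 through day 12 with compound renewed at DIV 5 and 9. Network spike duration SD recorded on days 5, 7, 9, 12, collapsed as trapezoidal AUC; loss-of-signal fit versus DMSO.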

A short description of test [8]: CCTE_Shafer_MEA_dev_per_network_spike_spike_number_mean: CCTE's Neural Network Formation Assay for Mean Number of Spikes in a Network Spike, Shafer Lab (AID 2284053).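 As to AC50: fitted as decrease in spikes per network spike relative to DMSO.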 The essentials: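 Primary rat cortical neurons on 48-well, 16-electrode MEA plates were exposed from plating to DIV 12, with dosing renewed on DIV 5 and 9. Spikes per network spike (0.05 s peak window) were recorded on DIV 5, 7, 9 and 12 and collapsed as trapezoidal AUC versus DMSO.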

Test [9] can be described thus: CCTE_Shafer_MEA_dev_per_network_spike_spike_percent: CCTE's Neural Network Formation Assay for Percent of Spikes in a Network Spike, Shafer Lab (AID 2284054). A digest of the protocol: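 Rat primary cortical neurons were grown on 48-well MEA plates (16 electrodes/well), exposed from plating day 0 through day 12, with treatment renewed on DIV 5 and 9. Percent of spikes within 0.05 s network-spike peaks was measured, summarised as AUC across days 5, 7, 9, 12.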

Test [10] is described as follows: UKN5_HCS_SBAD2_cell_viability: Viability Assessment in the University of Konstanz (UKN) Leist Lab Neurite Outgrowth Assay in human iPSC-derived immature Dorsal Root Ganglia Neurons (UKN5) (AID 2284056). The essentials: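 iPSC-derived immature peripheral neurons (SBAD2) seeded on Matrigel with CHIR99021, SU5402 and DAPT, dosed 1 h later for 24 h. Viability from Hoechst H-33342 and calcein-AM live staining, high-content imaging; bidirectional fit versus DMSO.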

A short description of test [11]: CCTE_Shafer_MEA_dev_LDH: CCTE's Lactate Dehydrogenase Assay for Cytotoxicity in the Neural Network Formation Assay, Shafer Lab (AID 2284068; active = hit-call score of the fitted dose curve at least 0.9, where 1 is the maximum;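 also: exposure for twelve days from plating with re-dosing on DIV 5 and 9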). The essentials:
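Primary rat cortical neurons were plated on PEI/laminin MEA plates and exposed from day 0 for twelve days, with compound renewed at DIV 5 and 9. Cytotoxicity was determined by spectrophotometric LDH assay relative to DMSO.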

The nature of test [12]: UKN5_HCS_SBAD2_neurite_outgrowth: University of Konstanz (UKN) Leist Lab Neurite Outgrowth Assay in human iPSC-derived immature Dorsal Root Ganglia Neurons (UKN5) (AID 2284070). As to conditions: actives raise or lower the signal. The essentials: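 SBAD2 iPSC-derived immature peripheral neurons on Matrigel, 100.000 cells/cm2, medium with CHIR99021 (1.5 uM), SU5402 (5 uM), DAPT (5 uM); compound added 1 h post-seeding for 24 h. Calcein-AM neurite area by high-content imaging; Hoechst H-33342 viability; bidirectional fit vs DMSO.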

Test [13] is described as follows: CCTE_Shafer_MEA_dev_correlation_coefficient_mean: CCTE's Neural Network Formation Assay for Mean Correlation Coefficient, Shafer Lab (AID 2284093).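 As to AC50: well mean pairwise spike train correlation integrated as AUC over recording days 5 to 12; potency fitted for loss of correlation relative to DMSO vehicle wells.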 The essentials: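 Spontaneous activity recorded on days 5, 7, 9 and 12 post-plating; pairwise spike correlations are averaged across active electrodes and collapsed to an area-under-curve. Rat cortical cultures are dosed from plating through 12 days, with compound renewed at media changes.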

Test [14] is described as follows: UKN2_HCS_IMR90_neural_migration: University of Konstanz (UKN) Leist Lab Neural Crest Cell Migration Assay in human induced IMR90 Pluripotent Stem Cells (UKN2) (AID 2284204). The following applies: actives raise or lower the signal. The essentials:
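iPSC-derived IMR90 neural crest cells seeded around stoppers on PLO/laminin/fibronectin; migration started in N2-S medium with EGF/FGF, compounds added after 24 h for 24 h. Migration into cell-free area imaged after calcein-AM/Hoechst staining; bidirectional fit versus DMSO.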

Test [15] is described as follows: UKN4_HCS_LUHMES_neurite_outgrowth: University of Konstanz (UKN) Leist Lab Neurite Outgrowth Assay in human LUHMES cells (UKN4) (AID 2284206). The following applies: actives raise or lower the signal. The essentials: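 Human LUHMES neuronal precursors, differentiated 2 days then replated without cAMP and GDNF, exposed to compounds for 24 h. Neurite area imaged by high-content microscopy after calcein-AM live staining; Hoechst H-33342 for viability; bidirectional fit versus DMSO.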

Test [16] can be described thus: CCTE_Shafer_MEA_dev_AB: CCTE's Alamar Blue Assay for Cytotoxicity in the Neural Network Formation Assay, Shafer Lab (AID 2284083; active = hit-call score of the fitted dose curve at least 0.9, where 1 is the maximum;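 also: twelve days of exposure from plating with re-dosing on DIV 5 and 9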). The essentials:
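Primary rat cortical neurons on PEI-coated 48-well MEA plates, 1.5 x 10^5 cells/well in laminin drop; compound exposure from day 0 of plating for twelve days, renewed at medium changes on DIV 5 and 9. Viability read as resazurin reduction by fluorescence, relative to DMSO.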
A general note: The colour change of resazurin is a common sign of viable cells or microbes.

Test [17] can be described thus: CCTE_Shafer_MEA_acute_LDH: CCTE's Lactate Dehydrogenase Assay for Cytotoxicity in the Neural Acute Assay, Shafer Lab (AID 2284086; active = hit-call score of the fitted dose curve at least 0.9, where 1 is the maximum;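 also: active means LDH release rises above DMSO vehicle level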). The essentials: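 Medium from rat cortical neuron MEA cultures sampled right after the 40 min compound-exposure recording; released LDH measured by absorbance at 490 nm. Analyzed as signal gain relative to DMSO.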
A short description of test [18]: CCTE_Shafer_MEA_acute_AB: CCTE's Alamar Blue Assay for Cytotoxicity in the Neural Acute Assay, Shafer Lab (AID 2284069; active = hit-call score of the fitted dose curve at least 0.9, where 1 is the maximum;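 also: active compounds lower the viability signal compared with DMSO wells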). The essentials:
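Primary rat cortical neurons on MEA plates, exposed acutely after baseline recording on day 13 or 15 post-plating. Viability by CellTiter Blue resazurin reduction (1:6 reagent dilution), fluorescence 544/590 nm; loss of signal versus DMSO.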

In another test the test system is DIO2 (gene 1734). The test can be described thus: CCTE_GLTED_hDIO2: CCTE's human Deiodinase 2 (DIO2) Inhibition Assay, Great Lakes Toxicology and Ecology Division (GLTED) Lab (AID 2284050; active = hit-call score of the fitted dose curve at least 0.9, where 1 is the maximum). A digest of the protocol:
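Cell-free human DIO2 incubated 3 h with chemical; liberated iodide quantified by Sandell-Kolthoff absorbance. Triplicate plates; loss of signal fitted vs DMSO.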

Another test deals with DIO3 (gene 1735). The test can be described thus: CCTE_GLTED_hDIO3: CCTE's human Deiodinase 3 (DIO3) Inhibition Assay, Great Lakes Toxicology and Ecology Division (GLTED) Lab (AID 2284055; active = hit-call score of the fitted dose curve at least 0.9, where 1 is the maximum;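 also: potency is for inhibition seen as loss of released iodide signal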). The essentials: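 Human DIO3 from an adenovirus expression system is incubated 3 h with test chemical. Released iodide is quantified by Sandell-Kolthoff absorbance, in triplicate plates. Loss of signal is fitted relative to DMSO.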

Records with an inconclusive call do not appear. Activity calls are given as the source filed them. The calls were made as follows, unless noted: active = hit-call score of the fitted dose curve at least 0.9, where 1 is the maximum; inactive = score below 0.9.

Regarding `CNC(=O)CSP(=O)(OC)OC`, the result in [1], in test [2], in test [3], in test [4], in test [5] and in [6] was inactive. Further, the compound was classed as inactive in [7], in [8], in test [9], in test [11], in [12] and in test [13]. For the same compound, the compound was called inactive in [14] and in test [15]. Moreover, the AC50 in test [10] is 20.9 µM (active).
Turning to `CS(=O)(=O)c1ccc(C(=O)C2C(=O)CCCC2=O)c(Cl)c1COCC(F)(F)F`, the call in test [1], in [2], in test [3], in [4], in [5] and in [6] was inactive. In addition, the compound was classed as inactive in test [7], in test [8], in test [9], in test [16], in test [17] and in test [13].
On to `CC(F)(F)CC(F)(F)F`, for which the result in test [1], in [2], in [3], in test [4], in test [5] and in test [6] was inactive. Besides, the compound was classed as inactive in test [7], in test [8], in [9], in test [16] and in test [13].
On to `Oc1cc(Cl)c(Cl)cc1Cl`, for which the compound was called inactive in test [18] and in test [17].
For the compound `O=[N+]([O-])c1ccc(Cl)c([N+](=O)[O-])c1`, the concentration at half-maximal activity (AC50) with DIO2 (gene 1734) is 30.3 µM (active); in the test on DIO3 (gene 1735) it was 7.41 µM (active).
On to `NC(=O)c1ccc(N)nc1`, for which the AC50 in test [1] was 8.66 µM (active); in [2] it was 3.16 µM (active); in test [4] it was 7.35 µM (active); in test [5], 4.53 µM (active); in test [6], 7.59 µM (active); in test [7], 7.69 µM (active). The AC50 in test [8] is 4.19 µM (active); in test [9], 6.23 µM (active); in test [11], 6.05 µM (active); in test [16], 8.53 µM (active); in [13], 4.57 µM (active). The compound was classed as inactive in test [3].
Regarding `CC(=Cc1ccccc1)[N+](=O)[O-]`, the results for the concentration at half-maximal activity (AC50) with DIO2 (gene 1734) and with DIO3 (gene 1735) were 41.8 µM (active) and 64.6 µM (active), respectively.

As usually defined, the AC50 is the midpoint of the concentration-response curve, whichever way the signal moves.

(Values after PubChem BioAssay (EPA / NIEHS).)
